# Measurements taken from PubChem BioAssay (NCI).
# This is part of a sample that, as a whole, favours compounds with a hit. Of some 83,000 tested, about 20% had one in any assay.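 Negative percent growth values reflect cell death: -40 means 40% of the cells present at the start died, and -100 means all died.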 Unmarked numbers belong to inactive results. The source made the active and inactive calls. The calls were made as follows: active = growth percent below 10; inactive = the rest.
# Key:
# Assay in all cases: NCI-60 one-dose screen, 48 h (100 = growth as untreated, 0 = no growth, -100 = all killed)
# Conditions in all cases: 10 µM unless noted
# HCT-15 colon = system: HCT-15 colon
# HT29 colon = system: HT29 colon
# SNB-75 CNS = system: SNB-75 CNS
# SNB-19 CNS = system: SNB-19 CNS
# PC-3 prostate = system: PC-3 prostate
# UACC-62 melanoma = system: UACC-62 melanoma
# LOX IMVI melanoma = system: LOX IMVI melanoma
# SK-MEL-28 melanoma = system: SK-MEL-28 melanoma
# U251 CNS = system: U251 CNS
# SK-MEL-5 melanoma = system: SK-MEL-5 melanoma
SMILES,growth (HCT-15 colon),growth (HT29 colon),growth (SNB-75 CNS),growth (SNB-19 CNS),growth (PC-3 prostate),growth (UACC-62 melanoma),growth (LOX IMVI melanoma),growth (SK-MEL-28 melanoma),growth (U251 CNS),growth (SK-MEL-5 melanoma)
COc1cc(OC)c2c(c1Cl)O[C@]1(C2=O)C(OCc2ccccc2)=CC(=O)C[C@H]1C,15.7%,7.63% (active),24.2%,36.2%,6.5% (active),6.94% (active),17.9%,16.4%,–,–
N#Cc1c(-c2ccccc2)cc(-c2ccccc2)n(CCCC(=O)O)c1=O,92.9%,103%,–,98.7%,109%,91%,95.4%,108%,93.3%,93.5%
CO[C@H]1/C=C/O[C@@]2(C)Oc3c(C)c(O)c4c(O)c(c(/C=N/N5C(C)CN(Cc6ccc(C#N)cc6)CC5C)c(O)c4c3C2=O)NC(=O)/C(C)=C\C=C\[C@H](C)[C@H](O)[C@@H](C)[C@@H](O)[C@@H](C)[C@H](OC(C)=O)[C@@H]1C (stereo not given in full),25%,26.4%,56.7%,–,13.1%,3.13% (active),52.5%,46.3%,34.9%,5.17% (active)
C/C(=C\CCc1ccoc1)CC/C=C(\C)CCCC1COC(=O)C1 (stereo not given),99.2%,113%,96.7%,99.6%,91.2%,80%,–,96.9%,–,98.6%
COc1cccc(CCN2C(=O)CCC3=C2CCC3=O)c1,108%,106%,84.4%,102%,93.5%,97.8%,97.9%,111%,–,98.2%
Cc1ccc(OCC(=O)Nc2ccc(Oc3ccccc3)cc2)c([N+](=O)[O-])n1,95.2%,95%,78.8%,58.7%,–,60.9%,89.6%,111%,–,44.2%
COc1ccc2c(c1)sc1nc(-c3ccc(N(C)C)cc3)cn12,116%,113%,162%,95.3%,60.6%,104%,113%,144%,–,–
Clc1ccc2[nH]cc(-c3cncn3CCc3ccccc3)c2c1,51%,57.3%,–,71.1%,46.7%,57.4%,70%,69.8%,57.9%,10.8%
N/C(=N\C(N)=N\c1nc2ccccc2s1)c1ccnc(Cl)c1,29.9%,13.7%,–,39.4%,37.9%,33.9%,44.9%,62.2%,33.8%,17.3%
O=C(NC1CCS(=O)(=O)C1)c1ccc(C(=O)c2ccccc2)cc1 (stereo not given),101%,106%,90.9%,97.9%,101%,–,95.6%,89.2%,–,110%
O=c1ncc(-c2ccc(C(F)(F)F)cc2)c(NC2CCCCCC2)[nH]1,103%,56.5%,87%,54.9%,25.7%,29.6%,57.9%,49.3%,–,–
N#Cc1c(-c2ccccc2)cc(-c2ccccc2)n(CCCCC(=O)O)c1=O,71.3%,99.8%,–,96.1%,93.1%,80.6%,88.2%,89.5%,93.3%,93.7%
N#Cc1c(-c2ccccc2)cc(-c2ccccc2)n(CCC(=O)O)c1=O,29.7%,19.3%,–,56.1%,75.3%,32.3%,51%,57.3%,38.2%,3.86% (active)
NS(=O)(=O)N(c1cc(C(F)(F)F)cc(C(F)(F)F)c1)C1CCN(Cc2ccc(C(F)(F)F)cc2)CC1,45.7%,5.92% (active),-4.94% (active),–,26%,24.3%,23.5%,55.4%,33%,38.2%
CC(C)N(Cc1ccccc1)c1c(Cl)ssc1=O,108%,100%,113%,101%,95.9%,93.1%,96.3%,101%,–,–
O=C1C2C(C(=O)N1CC[Se][Se]CCN1C(=O)C3C(C1=O)[C@H]1C=C[C@@H]3C1)[C@H]1C=C[C@@H]2C1 (stereo not given in full),1.11% (active),-8.38% (active),–,-55.5% (active),-12.8% (active),-60.8% (active),-26% (active),-3.71% (active),-90.5% (active),-53.9% (active)
Oc1c(Cl)cc(Cl)c(Cl)c1Cc1c(O)c(Cl)cc(Cl)c1Cl,11.5%,13.1%,46.9%,23%,-6.08% (active),2.95% (active),26.2%,22.4%,–,-72.7% (active)

SMILES,growth (HCT-15 colon),growth (HT29 colon),growth (SNB-75 CNS),growth (SNB-19 CNS),growth (PC-3 prostate),growth (UACC-62 melanoma),growth (LOX IMVI melanoma),growth (SK-MEL-28 melanoma),growth (U251 CNS),growth (SK-MEL-5 melanoma)
CCOC(=O)N1CCC(N=C2CSc3nnc(-c4cc(C(F)(F)F)cc(C(F)(F)F)c4)n3N2)CC1,25.2%,-3.65% (active),–,58.2%,2.55% (active),32.6%,16.5%,44.5%,22.6%,-67.5% (active)
O=C(CNC(=O)c1cccc2ccccc12)Nc1ccccc1Oc1cccc(O)c1,22.6% [5 µM],14.8% [5 µM],4.28% [5 µM] (active),38% [5 µM],28.1% [5 µM],44.9% [5 µM],33.4% [5 µM],57.3% [5 µM],–,–
COc1cc(/C=C/C(=O)c2c(C)n([O-])c3ccccc3[n+]2=O)cc(OC)c1OC,30%,65.4%,81%,50.8%,25.5%,54.7%,50.9%,79%,–,–
Cc1ccc(-c2c3c(N)nc(-c4ccncc4)nc3nc3c2c(C)nn3-c2ccccc2)cc1,45%,21.8%,22.5%,88.4%,–,58.3%,8.73% (active),30.4%,–,55.3%
CC(=O)Nc1cc2c3c(cccc3c1)-c1ccccc1-2,79.4%,108%,60.1%,91.2%,57.9%,89%,75.9%,103%,–,–
O=C(NC1CCCCC1)c1ccc(Nc2ncnc3c2cnn3-c2ccccc2)cc1,66.6%,70.2%,-20.3% (active),48.7%,53.3%,63.9%,–,62.2%,–,75.4%
CCN1CCN(c2nc(NNC(=O)Cc3ccccc3)nc(N3CCN(C(c4ccccc4)c4ccccc4)CC3)n2)CC1,22.9%,-7.32% (active),–,84.2%,63.7%,84.7%,-54.9% (active),92.6%,19.1%,2.68% (active)
COc1ccc(CCN2C(=O)CCC3=C2CCCC3=O)cc1OC,97.6%,108%,82.3%,100%,96.6%,105%,98.8%,108%,–,–
COc1ccc(CC(=O)Nc2nn3c(-c4cc(C(F)(F)F)cc(C(F)(F)F)c4)nnc3s2)cc1,62.4%,83.7%,–,70.1%,84.8%,28.6%,52.3%,84.5%,70.4%,–
O=C(Nc1cccc(-n2cc(-c3ccncc3)c(-c3cc(O)cc(Cl)c3)n2)c1)Nc1ccc(Cl)c(Cl)c1,-25.3% (active),–,4.08% (active),30.8%,-1.66% (active),-61.8% (active),-84.7% (active),-50.9% (active),-56.5% (active),-53% (active)
Nc1nc2c(c(=O)[nH]1)C1(C(=O)Nc3ccccc31)c1c(nc(N)[nH]c1=O)N2,105%,–,91.5%,104%,103%,103%,98.2%,112%,107%,–
Cc1cc(C(=O)Nc2ccc3cc(CN4CCOCC4)ccc3n2)c(C)n1-c1ccccc1,40.4%,–,15.5%,77%,4.55% (active),7.01% (active),24.2%,27.9%,46.3%,–
Cc1ccc(NC(=O)c2sc3nc4c(cc3c2N)C(=O)CCC4)cc1,58.6%,–,86.3%,72.2%,73.2%,69.2%,93.1%,84.8%,86.6%,53.2%
N#Cc1ccc(-c2csc(Nc3ccc4nc5n(c(=O)c4c3)CCC5)n2)cc1,98.2%,105%,–,98.1%,110%,100%,101%,104%,–,97.4%
O=C(CSc1nnc(-c2cc(-c3ccccc3)nc3ccccc23)o1)c1ccc(Br)cc1,109%,–,97.4%,93.2%,107%,94.8%,101%,113%,98.2%,103%
COc1cc(/C=C/c2cc(/C=C/c3ccc(O)c(OC)c3)n(C(=O)c3ccc(Cl)cc3)n2)ccc1O,14.1%,–,-2.93% (active),45.6%,4.59% (active),22.5%,13.9%,19.5%,16.8%,-32.4% (active)
